“And” between values parts separate entries of the source, which are not always exact repeats. Equal entries are not always repeated. The source made the active and inactive calls.
Experiments:
Albumin (Bos taurus) = Albumin (Bos taurus) (UniProt P02769); assay: bovine serum albumin binders on microarray, profiling panel, artefact control for SMM control protein annotation, biochemical, small-molecule microarray, Alexa647 label, 635/667 nm fluorescence (AID 1118); settings: BSA-A647 binding, fluorescence 635 nm, higher = more signal;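 further: score merges 667 nm emission intensity and signal-to-noise per printed compound spot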
Albumin (Bos taurus), sequence (P02769 whole entry, looked up): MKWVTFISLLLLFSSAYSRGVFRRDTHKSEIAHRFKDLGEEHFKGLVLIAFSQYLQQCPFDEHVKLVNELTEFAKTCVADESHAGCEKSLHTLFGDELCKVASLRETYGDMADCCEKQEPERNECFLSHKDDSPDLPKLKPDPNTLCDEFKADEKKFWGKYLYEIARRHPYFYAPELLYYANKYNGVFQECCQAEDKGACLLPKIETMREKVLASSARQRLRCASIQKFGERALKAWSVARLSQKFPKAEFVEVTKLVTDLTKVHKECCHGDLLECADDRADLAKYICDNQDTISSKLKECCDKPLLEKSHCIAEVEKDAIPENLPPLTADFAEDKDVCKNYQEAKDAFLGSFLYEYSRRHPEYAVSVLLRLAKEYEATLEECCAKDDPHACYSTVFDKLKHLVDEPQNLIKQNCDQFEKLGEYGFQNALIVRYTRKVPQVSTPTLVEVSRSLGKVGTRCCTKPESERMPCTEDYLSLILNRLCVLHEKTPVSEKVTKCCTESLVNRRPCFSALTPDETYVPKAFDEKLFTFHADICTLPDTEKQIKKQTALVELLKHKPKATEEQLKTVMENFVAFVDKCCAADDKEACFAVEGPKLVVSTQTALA

[1] = small-molecule microarray binders of probe aXIP, primary screen, biochemical, NeuroSMM set, 635/667 nm fluorescence (AID 1119); settings: higher = more signal, called active from +8 up or from −8 down;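 further: probe is the protein aXip251-270 applied at 1 µg/mL to compound-printed slides; binding of probe to printed compounds measured as 667 nm fluorescence plus signal to noise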
[2] = small-molecule binders of probe aNOTCH3, primary screen, biochemical, small-molecule microarray, 635/667 nm fluorescence (AID 1120); settings: higher = more signal;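 further: probe is a biotin-tagged antibody raised against NOTCH3 rather than NOTCH3 protein; score merges spot fluorescence near 667 nm with spot signal to noise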
[3] = small-molecule binders of probe aNOTCH2, primary screen, biochemical, small-molecule microarray, 635/667 nm fluorescence (AID 1121); settings: higher = more signal;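 further: score merges feature fluorescence read at 667 nm with its signal to noise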
[4] = target: Carbonic anhydrase 2 (Homo sapiens) (UniProt P00918); assay: CAII small-molecule binders, profiling panel, biochemical, small-molecule microarray, Alexa647-labelled CAII (AID 1122); settings: CAII-A647 binding fluorescence, higher = more signal
[5] = COS7 lysate on small-molecule microarray, probe aHis, 635 nm (AID 1123); settings: COS7 cell lysate, fluorescence, higher = more signal;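 further: z-score combines 667nm fluorescence intensity with signal-to-noise per printed compound spot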
[6] = compound binding in COS7 lysate, probe aLAP1, primary screen, cell lysate, small-molecule microarray (AID 1124); settings: probe aLAP1, fluorescence, higher = more signal;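 further: lysate comes from COS7 cells expressing LAP1 and is applied at 0.3 µg/mL; score merges spot fluorescence near 667 nm with signal-to-noise over triplicate slides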
Sam68 (KHDRBS1) = assay: Sam68 small-molecule binders, primary screen, biochemical, small-molecule microarray, 635 nm fluorescence (AID 1125); settings: small-molecule microarray binding, higher = more signal;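 further: score merges 667 nm channel intensity with signal to noise over triplicate slides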
[7] = tested on: Chordin-like protein 2 (CHRDL2); assay: CHRDL2 small-molecule binders, primary screen, biochemical, small-molecule microarray, 635 nm fluorescence (AID 1126); settings: small-molecule microarray binding, fluorescence 635 nm; higher = more signal;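 further: printed compound slides probed with Chrdl2 protein at 4 µg/mL for 1 h at 4 C; score merges 667 nm emission intensity with signal to noise over three replicate slides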
[8] = target: Concanavalin-A (Canavalia ensiformis) (UniProt P02866); assay: ConA small-molecule binders, primary screen, artefact control for SMM control protein annotation, biochemical, small-molecule microarray, Alexa647 label, 635 nm (AID 1127); settings: ConA-A647 binding fluorescence, higher = more signal;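 further: z combines 667 nm emission intensity with signal-to-noise across three replicate slides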
Concanavalin-A (Canavalia ensiformis), sequence (P02866 whole entry, looked up): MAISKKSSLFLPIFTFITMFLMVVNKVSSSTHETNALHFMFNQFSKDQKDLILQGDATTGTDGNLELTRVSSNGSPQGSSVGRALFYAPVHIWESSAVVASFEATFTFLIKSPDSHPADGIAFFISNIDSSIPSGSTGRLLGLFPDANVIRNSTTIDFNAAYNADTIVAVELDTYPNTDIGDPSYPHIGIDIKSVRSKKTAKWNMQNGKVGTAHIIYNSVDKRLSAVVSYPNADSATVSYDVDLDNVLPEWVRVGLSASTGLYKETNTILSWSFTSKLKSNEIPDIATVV

Compound: C=CCN(Cc1ccccc1)C(=O)C1N(CCCCCCO)C(=O)C2C(C(=O)O)C3C=CC21O3 (stereo not given)
- composite z-score (Albumin (Bos taurus)): -0.198 and 0.768
- composite Z-score [1]: -0.461 (inactive) and -0.2 (inactive)
- composite z-score [2]: -0.541 and -0.445
- composite z-score [3]: -0.14 and -0.154
- composite z-score [4]: 0.812 and 0.904
- composite z-score [5]: -0.376 and -0.155
- composite z-score [6]: -0.694 and -0.332
- composite z-score (Sam68 (KHDRBS1)): -0.442 and -1.97
- composite z-score [7]: -3.18 and -2.25
- composite z-score [8]: -0.588 and -2.21

Compound: CC(CO)N1C(=O)[C@@H]2C3C(=O)OCCC=C[C@H]3OC23C=CCN(Cc2ccccc2)C(=O)[C@@H]13 (stereo not given in full)
- composite z-score (Albumin (Bos taurus)): -0.561 and -0.652
- composite Z-score [1]: 0.0931 (inactive) and -0.171 (inactive)
- composite z-score [2]: -0.207 and -0.136
- composite z-score [3]: -0.174 and -0.133
- composite z-score [4]: 0.84 and 0.944
- composite z-score [5]: -0.205 and 0.481
- composite z-score [6]: 0.716 and 0.0818
- composite z-score (Sam68 (KHDRBS1)): -0.0818 and -0.239
- composite z-score [7]: -0.927 and -0.898
- composite z-score [8]: -1.3 and -1.38

Compound: C=CCN(CCCCC)C(=O)C1N(CCCCCCO)C(=O)C2C(C(=O)O)C3C=CC21O3 (stereo not given)
- composite z-score (Albumin (Bos taurus)): -1.03 and 0.785
- composite Z-score [1]: 0.207 (inactive) and 0.382 (inactive)
- composite z-score [2]: -0.374 and -0.327
- composite z-score [3]: 0.316 and -0.193
- composite z-score [4]: 0.85 and 0.83
- composite z-score [5]: 0.66 and 0.309
- composite z-score [6]: 0.752 and -0.289
- composite z-score (Sam68 (KHDRBS1)): -0.408 and -1.45
- composite z-score [7]: -3.13 and -1.54
- composite z-score [8]: -0.556 and -1.47

Compound: C=CCN(CCCC)C(=O)C1N(CCOCCO)C(=O)C2C(C(=O)O)C3C=CC21O3 (stereo not given)
- composite z-score (Albumin (Bos taurus)): -0.994 and -2.32
- composite Z-score [1]: 0.0673 (inactive) and 0.289 (inactive)
- composite z-score [2]: -0.372 and -0.457
- composite z-score [3]: -0.211 and -0.185
- composite z-score [4]: 1.01 and 0.811
- composite z-score [5]: 0.806 and -0.742
- composite z-score [6]: 0.675 and 0.0426
- composite z-score (Sam68 (KHDRBS1)): -1.11 and -1.43
- composite z-score [7]: -1.67 and -1.1
- composite z-score [8]: -0.268 and -1.9

Compound: C=CCN(CCCC)C(=O)C(c1cccs1)N(C(=O)/C=C\C(=O)O)c1ccc(CCO)cc1 (stereo not given)
- composite z-score (Albumin (Bos taurus)): -1.02 and -2.4
- composite Z-score [1]: 0.127 (inactive) and -0.0505 (inactive)
- composite z-score [2]: -0.437 and -0.449
- composite z-score [3]: -0.171 and -0.202
- composite z-score [4]: 0.864 and 0.861
- composite z-score [5]: 0.0769 and -0.501
- composite z-score [6]: 0.132 and -0.426
- composite z-score (Sam68 (KHDRBS1)): -0.798 and -1.53
- composite z-score [7]: -1.26 and -4.41
- composite z-score [8]: -1.83 and -1.63

Compound: CC(CO)N1C(=O)[C@@H]2C3C(=O)OCCC=C[C@H]3OC23C=CCN(c2ccc(Cl)cc2)C(=O)[C@@H]13 (stereo not given in full)
- composite z-score (Albumin (Bos taurus)): -0.999 and 0.734
- composite Z-score [1]: -0.33 (inactive) and 0.551 (inactive)
- composite z-score [2]: -0.33 and 0.0749
- composite z-score [3]: -0.0995 and 0.0031
- composite z-score [4]: 0.889 and 0.596
- composite z-score [5]: -0.31 and 0.287
- composite z-score [6]: -0.102 and -0.304
- composite z-score (Sam68 (KHDRBS1)): -0.805 and 0.2
- composite z-score [7]: -1.51 and -0.496
- composite z-score [8]: -0.935 and 0.094

Compound: CC(CO)N1C(=O)[C@@H]2C3C(=O)OCCC=C[C@H]3OC23C=CCN(CCN2CCOCC2)C(=O)[C@@H]13 (stereo not given in full)
- composite z-score (Albumin (Bos taurus)): 0.417 and -0.264
- composite Z-score [1]: 0.102 (inactive) and -0.135 (inactive)
- composite z-score [2]: -0.225 and 0.604
- composite z-score [3]: -0.113 and -0.147
- composite z-score [4]: 0.819 and 0.787
- composite z-score [5]: -0.144 and 2.41
- composite z-score [6]: -0.657 and 0.721
- composite z-score (Sam68 (KHDRBS1)): -0.495 and 1.14
- composite z-score [7]: -0.184 and -0.565
- composite z-score [8]: 0.116 and 0.686

Compound: CCOC(=O)[C@H](Cc1ccccc1)NC(=O)CCC1CC(OC(=O)NCc2cccc3ccccc23)CC2(CCCC(COC(=O)NCCCN3CCCC3=O)O2)O1 (stereo not given in full)
- composite z-score (Albumin (Bos taurus)): -0.395
- composite Z-score [1]: -0.365 (inactive)
- composite z-score [2]: 0.0203
- composite z-score [3]: -0.101
- composite z-score [4]: 0.165
- composite z-score [5]: 1.14
- composite z-score [6]: -0.223
- composite z-score (Sam68 (KHDRBS1)): 1.12
- composite z-score [7]: 0.5
- composite z-score [8]: 1.08

Compound: COc1ccc(COC(=O)NN=C2C[C@@H](O)[C@@H](O)[C@@H]3[C@@H]4C(=O)N(C(C)(C)C)C(=O)[C@@H]4CC[C@H]23)cc1
- composite z-score (Albumin (Bos taurus)): 0.682
- composite Z-score [1]: 1.08 (inactive)
- composite z-score [2]: -0.194
- composite z-score [3]: -0.0001
- composite z-score [4]: 0.633
- composite z-score [5]: 0.7
- composite z-score [6]: 1.51
- composite z-score (Sam68 (KHDRBS1)): 1.22
- composite z-score [7]: 0.0955
- composite z-score [8]: -0.457

Compound: C[N+](C)(C)CCCCCCNC(=O)[C@H]1C[C@H]2C(=O)N[C@@H](CCCC[N+](C)(C)C)C(=O)N2[C@H]1c1ccc(O)cc1
- composite z-score (Albumin (Bos taurus)): -1.56 and 0.119
- composite Z-score [1]: -0.232 (inactive) and 0.577 (inactive)
- composite z-score [2]: -0.0359 and -0.0947
- composite z-score [3]: -0.136 and -0.0651
- composite z-score [4]: 0.142 and 0.718
- composite z-score [5]: 0.186 and 0.951
- composite z-score [6]: -0.149 and -0.179
- composite z-score (Sam68 (KHDRBS1)): 0.0061 and 0.117
- composite z-score [7]: 0.823 and 0.178
- composite z-score [8]: -0.341 and -0.163

Compound: C=C[C@H](C)[C@H](O)c1ccc(O)c2ccccc12
- composite z-score (Albumin (Bos taurus)): -0.401 and 0.473
- composite Z-score [1]: 0.0296 (inactive) and -0.906 (inactive)
- composite z-score [2]: -0.36 and -0.229
- composite z-score [3]: -0.109 and -0.114
- composite z-score [4]: 0.137 and 0.349
- composite z-score [5]: -0.0769 and 0.283
- composite z-score [6]: -0.055 and -0.15
- composite z-score (Sam68 (KHDRBS1)): -0.512 and -0.791
- composite z-score [7]: -0.14 and -0.152
- composite z-score [8]: -1.05 and -0.559

Compound: C=CC[C@@H](O)c1ccc(O)c2ccccc12
- composite z-score (Albumin (Bos taurus)): -0.0028 and -0.264
- composite Z-score [1]: 1.21 (inactive) and -0.181 (inactive)
- composite z-score [2]: 0.347 and 0.0296
- composite z-score [3]: -0.0523 and -0.153
- composite z-score [4]: 0.524 and 0.379
- composite z-score [5]: 1.18 and 1.3
- composite z-score [6]: 0.207 and -0.0872
- composite z-score (Sam68 (KHDRBS1)): 1.04 and 1.08
- composite z-score [7]: 1.38 and 1.23
- composite z-score [8]: 0.89 and 0.565

Compound: CCCC[C@@H]1CN2[C@H](c3ccc(Br)cc3)[C@@H](C)CC[C@H]2C(=O)O1
- composite z-score (Albumin (Bos taurus)): -0.102 and -0.193
- composite Z-score [1]: -0.0662 (inactive) and -0.0677 (inactive)
- composite z-score [2]: -0.17 and -0.0888
- composite z-score [3]: -0.14 and -0.0316
- composite z-score [4]: -0.199 and -0.139
- composite z-score [5]: -0.263 and 0.0681
- composite z-score [6]: 0.43 and 0.159
- composite z-score (Sam68 (KHDRBS1)): -0.32 and 0.277
- composite z-score [7]: 0.204 and 0.111
- composite z-score [8]: 0.404 and -0.854

Compound: CCOC(=O)NN=C1C[C@@H](O)[C@@H](O)[C@@H]2[C@@H]3C(=O)N(Cc4ccccc4)C(=O)[C@@H]3CC[C@@H]12
- composite z-score (Albumin (Bos taurus)): -0.0904
- composite Z-score [1]: 0.182 (inactive)
- composite z-score [2]: -0.166
- composite z-score [3]: -0.135
- composite z-score [4]: -0.0916
- composite z-score [5]: -0.381
- composite z-score [6]: 0.0195
- composite z-score (Sam68 (KHDRBS1)): 0.254
- composite z-score [7]: 0.772
- composite z-score [8]: 0.42
